# Cruzain inh noDet: qHTS Assay for Promiscuous and Specific Inhibitors of Cruzain (without detergent); Cruzipain (Trypanosoma cruzi), P25779; purified cruzain, Z-FR-AMC fluorescence, no detergent; Potency, µM, for inactives: max response, negative = inhibition, actives largely listed as inhibitors; actives 2.3% (n = 200,000); AID 1476, 2009;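 also: plate controls were enzyme without inhibitor for no effect and buffer without enzyme for full effect; nearly all actives have a fitted effect of over 40% in size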
# Target sequence (P25779 123-467 limits assumed): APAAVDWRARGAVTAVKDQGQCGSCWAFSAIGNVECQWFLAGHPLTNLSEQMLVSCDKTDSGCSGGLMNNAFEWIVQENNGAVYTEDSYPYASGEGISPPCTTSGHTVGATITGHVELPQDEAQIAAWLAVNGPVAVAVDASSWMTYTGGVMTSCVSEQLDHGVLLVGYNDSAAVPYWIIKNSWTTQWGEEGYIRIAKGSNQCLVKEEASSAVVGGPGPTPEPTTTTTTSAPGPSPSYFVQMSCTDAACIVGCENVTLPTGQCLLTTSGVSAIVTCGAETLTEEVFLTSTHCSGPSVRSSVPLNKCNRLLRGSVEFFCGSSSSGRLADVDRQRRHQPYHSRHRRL
#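 Purified cruzain at 1.5 nM, pre-incubated 15 min with compound at room temperature in 100 mM sodium acetate pH 5.5, 5 mM DTT, 0.00005% Triton X-100. Reaction started with 2 uM Z-FR-AMC; AMC fluorescence increase over 60 s gives rate.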
# Cruzain Triton: qHTS Assay for Promiscuous and Specific Inhibitors of Cruzain (with detergent); actives 0.43% (n = 200,000); purified cruzain, Z-FR-AMC fluorescence, 0.01% Triton; AID 1478, 2009; Potency, µM, for the others: max response, negative = inhibition, actives largely listed as inhibitors; Cruzipain (Trypanosoma cruzi), P25779;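 also: plate controls were neutral wells for no effect and buffer without enzyme for full effect; nearly all actives have a fitted effect of over 40% in size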
#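 Compounds were screened in titration against cruzain (1.5 nM) with 0.01% Triton X-100 to counter colloidal aggregation. Activity was the AMC fluorescence increase over 60 s after adding 2 uM Z-FR-AMC at pH 5.5.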
# * hit, by the source's call; u = inconclusive. Only some compounds are listed: those with a hit (about 2.6% of all), similar ones and a draw of the others. Calls follow the shape of the dose curve; as a rule, active = well fitted curve in the direction sought with a large enough effect; inconclusive = small, poorly fitted or top-dose-only effect, or another doubt; inactive = no such curve, though single readings can be large; an effect the other way counts as inactive or inconclusive. Potency is read from the fitted curve at half-maximal effect.
SMILES,Cruzain inh noDet,Cruzain Triton
CS(=O)(=O)N1CCN(c2ccccc2NC(=O)c2ccc(-c3ccc(Cl)cc3Cl)o2)CC1,3.2µM*,-2%
O=C(Nc1nc(-c2ccncc2)cs1)c1ccc(S(=O)(=O)N2CCOCC2)cc1,5%,1%
CCOc1ccc(N2C(=O)C3C(c4ccccc4)=NN(c4ccccc4)C3C2=O)cc1 (stereo unspecified),20µM*,-20%
Cc1cc(C)cc(N(C(=O)Cc2cccs2)C(C(=O)NC2CCCCC2)c2ccccn2)c1 (stereo unspecified),4%,-4%
Cc1cc(C(=O)NCC(=O)OCC(=O)N2CCCCCC2)ccc1[N+](=O)[O-],16µM*,14µM*
Cc1ccc(-c2csc(NC(=O)CCCc3cccs3)n2)cc1,7.9µM*,0%
CCOc1ccccc1C(=O)Nc1ccc(S(=O)(=O)N(Cc2ccccc2)c2ccccc2)cc1,28%,4%
CS(=O)(=O)N(CC(=O)N1CCN(c2ccccc2)CC1)c1cccc(Br)c1,23%,3%
CCOc1ccc(NC(=O)Cn2c(=O)n(Cc3nc(-c4ccccc4)no3)c(=O)c3cc4c(cc32)OCO4)cc1,-17%,-2%
COc1ccc2[nH]c3c(NCCN(C(C)C)C(C)C)ncnc3c2c1,13µM*,u
CCCCNC(=O)C1=C(N)C(C(=O)Nc2ccc(C)c(S(=O)(=O)N3CCCCC3)c2)SC1=Nc1ccc(C)cc1C (stereo unspecified),7.9µM*,7%
Cc1c(Cl)cccc1N=c1c([N+](=O)[O-])nn(-c2ccccc2)n1O,20µM*,2%
Cc1cc(=O)n2nc(N3CCC(C(=O)NCc4ccc(F)cc4)CC3)sc2n1,8%,-10%
Cc1ccc([N+](=O)[O-])cc1NC(=O)c1ccc(-c2ccccc2)cc1,13µM*,3%
Cc1ccc(C(C)n2cc(C(=O)NCc3ccncc3)nn2)cc1 (stereo unspecified),-2%,-3%
COc1ccc(-c2nc(-c3ccccc3)c(-c3cccs3)[nH]2)cc1OC,25%,-2%
Cc1ccc(-c2cc(NC(=O)CSc3n[nH]c(N)n3)n(-c3ccccc3)n2)cc1,u,-3%
CCOc1cc2sc(N3CCC(C(=O)Nc4ccc(C)cc4)CC3)nc2cc1Br,5%,0%
CCOC(=O)c1ccc(NC(=O)c2cccn(Cc3ccc(C)cc3)c2=O)cc1,-18%,1%
Cc1ccc2cc(CN(Cc3cccs3)Cc3nnnn3C(C)(C)C)c3nnnn3c2c1,-5%,-3%
CC(C)(C)OC(=O)N/N=C\c1ccc(OC(=O)c2cccs2)cc1,0%,-8%
CCN1C(=O)/C(=C/N(C)c2ccccc2)OC1=S,-19%,-12%
CC(C)c1ccccc1NC(=O)COc1ccc2c(=O)c(Oc3ccc4ccccc4c3)coc2c1,32µM*,-3%
N#Cc1c(NC(=O)CCn2cnc3ccccc3c2=O)oc(-c2ccccc2)c1-c1ccccc1,32µM*,5%
COc1ccc(C(=O)N2CCN(Cc3cc(OC)c(O)c(OC)c3)CC2)cc1OC,-1%,10%
SMILES,Cruzain inh noDet,Cruzain Triton
CCCC(=O)OCC[N+](C)(C)C,2%,1%
CCOc1ccc(NC(=O)c2ccc3snnc3c2)cc1,0%,-4%
COc1ccc(C2C(C#N)=C(N)Oc3n[nH]c(-c4ccccn4)c32)c(OC)c1OC (stereo unspecified),8%,-3%
O=C(CSc1nnc2c(n1)[nH]c1ccccc12)OCc1ccccc1,25µM*,-3%
COc1ccc2cc(CCNC(=O)C(C)(C)C)c(=O)[nH]c2c1,-4%,-2%
CCCOCC(C)O (stereo unspecified),-2%,4%
COc1ccc2cc3cc(C(=O)NCc4ccc(C)cc4)oc3nc2c1,2%,-4%
O=C(CN(Cc1ccccc1)S(=O)(=O)c1ccc2c(c1)OCCO2)Nc1ccc2c(c1)OCCO2,20µM*,-1%
CC(C(=O)Nc1cc([N+](=O)[O-])ccc1Cl)N1CCN(c2ccccc2)CC1 (stereo unspecified),1%,-2%
COc1cccc(/C(O)=C/c2nc3ccc(C(=O)NCCc4cccc(C)c4)cc3[nH]c2=O)c1,20µM*,-3%
O=C(Nc1ccccc1-c1nnn(CC(=O)N2CCCc3ccccc32)n1)c1ccco1,u,0%
O=C(Cn1cccc1C(=O)c1ccccc1)NCCN1CCCCCC1,-9%,1%
COc1ccc(C(=O)N2CCN(c3ccc(C)cc3)CC2)cc1OC,1%,2%
COc1cc(NC(=O)CN2C(=O)NC(C)(c3ccccc3)C2=O)c(C)cc1[N+](=O)[O-] (stereo unspecified),-11%,-5%
COc1ccc(CCNc2oc(/C=C/c3ccc(OC)c(OC)c3)nc2C#N)cc1,16µM*,-25%
Cc1noc(C)c1S(=O)(=O)N1CCC(C(=O)Nc2ccccn2)CC1,-4%,11%
COc1ccc(CNC(=O)c2ccc3c(c2)N(Cc2ccccc2F)C(=O)c2ccccc2S3(=O)=O)cc1,25µM*,-1%
Cc1cc(/C=N/n2c(COc3ccccc3)nc3ccccc3c2=O)c(O)c([N+](=O)[O-])c1,-14%,-13%
CCc1ccc(NC(=O)CCn2c(=O)oc3ccccc32)cc1,1.3µM*,-1%
COc1ccc(N(C(=O)c2cccc(C)c2)S(=O)(=O)c2ccc(Cl)cc2)cc1,-30%,-3%
COc1ccc(-c2nnc3n2N=C(c2ccccc2)CS3)cc1OC,26%,-7%
CN(C)S(=O)(=O)c1ccc(C(=O)Nc2nnc(SCc3cccc4ccccc34)s2)cc1,u,0%
CCOc1ccc(CNc2cc(C)nc3nc(-c4cccc(C)c4)nn23)cc1OC,u,-4%
O=C(O)CCC(=O)Nc1nc(-c2ccccc2)cs1,-10%,2%
CCOc1cc(S(=O)(=O)NCCc2cccc(C)c2)c(OCC)cc1-n1cnnn1,u,-4%
SMILES,Cruzain inh noDet,Cruzain Triton
O=C(CN1C(=O)C(=O)c2ccccc21)NC1CCCCC1,-5%,-1%
COc1ccccc1NC(=O)c1ccc(NC(=O)COC(=O)C(C)C)cc1,3%,-4%
Cc1c(/C=N/NC(=O)c2ccccc2O)c2ccccn2c1C(=O)c1ccc(F)cc1,25µM*,-12%
COc1ccc2nc(/C(C#N)=C\c3ccc(Oc4ccc([N+](=O)[O-])cn4)cc3)[nH]c2c1,25µM*,-6%
Cc1nn(Cc2ccc(Cl)c(Cl)c2)c(C)c1NC(=O)c1sc2ccccc2c1Cl,16µM*,6%
CCSc1nnc(NC(=O)c2csc3c2CCC(C)C3)s1 (stereo unspecified),13µM*,-2%
COc1ccc(S(=O)(=O)Nc2cccc(S(=O)(=O)N3CCCCCC3)c2)cc1,2%,-5%
N[C@@H]1[C@@H]2[C@@H]3C[C@H]4N(CC[C@@]14C(=O)C(=O)O)CC3=CCO[C@@H]2CC(=O)O,3%,1%
CC(C)CC(=O)Nc1ccc(C(=O)NNC(=O)C(c2ccccc2)c2ccccc2)cc1,25µM*,6%
CCC1CCc2c(sc(NC(=O)CSc3nc(-c4ccco4)cc(C(F)(F)F)n3)c2C#N)C1 (stereo unspecified),1.3µM*,4%
